Data: PubChem BioAssay (NCI)
Compounds without any hit were thinned out: in the full panel of roughly 83,000, 20% have a hit.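 Treatment: one concentration, 48 hours, 96-well format. Scoring: percent growth, with anything below 10 considered active.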 Values without a mark were called inactive. The source made the active and inactive calls.

What was measured:
Test in all cases: NCI-60 one-dose screen, 48 h (100 = growth as untreated, 0 = no growth, -100 = all killed)
Conditions in all cases: 10 µM unless noted
SR leukemia = test system: SR leukemia
RPMI-8226 leukemia = test system: RPMI-8226 leukemia
OVCAR-8 ovarian = test system: OVCAR-8 ovarian
OVCAR-5 ovarian = test system: OVCAR-5 ovarian
OVCAR-4 ovarian = test system: OVCAR-4 ovarian
SK-OV-3 ovarian = test system: SK-OV-3 ovarian
IGROV1 ovarian = test system: IGROV1 ovarian
OVCAR-3 ovarian = test system: OVCAR-3 ovarian
HS 578T breast = test system: HS 578T breast
NCI/ADR-RES ovarian = test system: NCI/ADR-RES ovarian
T-47D breast = test system: T-47D breast
BT-549 breast = test system: BT-549 breast
MDA-MB-435 melanoma = test system: MDA-MB-435 melanoma
SW-620 colon = test system: SW-620 colon
MCF7 breast = test system: MCF7 breast
HCT-116 colon = test system: HCT-116 colon
HCC-2998 colon = test system: HCC-2998 colon
KM12 colon = test system: KM12 colon
MDA-MB-468 breast = test system: MDA-MB-468 breast

| SMILES | growth (SR leukemia) | growth (RPMI-8226 leukemia) | growth (OVCAR-8 ovarian) | growth (OVCAR-5 ovarian) | growth (OVCAR-4 ovarian) | growth (SK-OV-3 ovarian) | growth (IGROV1 ovarian) | growth (OVCAR-3 ovarian) | growth (HS 578T breast) | growth (NCI/ADR-RES ovarian) | growth (T-47D breast) | growth (BT-549 breast) | growth (MDA-MB-435 melanoma) | growth (SW-620 colon) | growth (MCF7 breast) | growth (HCT-116 colon) | growth (HCC-2998 colon) | growth (KM12 colon) | growth (MDA-MB-468 breast) |
| --- | --- | --- | --- | --- | --- | --- | --- | --- | --- | --- | --- | --- | --- | --- | --- | --- | --- | --- | --- |
| Cc1ccc(S(=O)(=O)Nc2ccc(-c3ccc4c(c3)NC(=O)/C4=C\c3ccc[nH]3)cc2)cc1 | -3.97% (active) | 63.6% | 86.7% | 90.8% | 83.3% | 108% | 93.5% | 125% | 92.2% | 89% | 18.8% | 63.7% | 90.1% | 47.2% | 3.35% (active) | 60.6% | 106% | 67.1% | -25.8% (active) |
| CN(C)CCCNC(=S)Nc1ccc(/C=C/c2ccc(Cl)cc2)cc1 | -1.02% (active) | 3.25% (active) | -40.8% (active) | -99.6% (active) | -68.2% (active) | -56.9% (active) | -70.4% (active) | 23.6% | 11.7% | -43.6% (active) | -48.7% (active) | -69.2% (active) | -90.6% (active) | -41.7% (active) | -46.2% (active) | -11.1% (active) | -84.2% (active) | -36.8% (active) | -88.7% (active) |
| C=CCSc1nnc(-c2ccc(-c3nc4ccc(Cl)cc4[nH]3)cc2)o1 | 23.7% | 55.2% | 63.9% | 76.8% | 66.5% | 88.8% | 59.6% | 34% | 36.2% | 54.3% | 68.4% | 22.6% | -22.5% (active) | 27.8% | 25.1% | 29.5% | 83.4% | 34.6% | 28.6% |
| Cc1nc(N)ncc1-c1ccc2ncnc(N3CCc4cc(F)c(Cl)cc43)c2c1 | 45.1% | 59.5% | 65.4% | 49.7% | 59.6% | 56.5% | -10.1% (active) | 52% | 20.1% | 62.7% | 28.1% | 66.8% | 94.6% | 85.2% | 41.7% | 70.4% | 80.7% | 88.2% | -22.5% (active) |
| COc1cccc(NC(=O)c2ccc(NC(=O)CCl)s2)c1 | -0.752% (active) | -22.9% (active) | 10.2% | 47.3% | 94.6% | -1.99% (active) | -13.4% (active) | 35.8% | 65.9% | 22.5% | 26.2% | 27.2% | 2.66% (active) | 3.86% (active) | 5.63% (active) | -27.4% (active) | 80.6% | 42.4% | -14.7% (active) |
| O=C1N/C(=N\c2nccs2)S/C1=C\c1ccc([N+](=O)[O-])cc1 | 25.5% | 6.29% (active) | 14.3% | 32.8% | 12.4% | 52.7% | 23.6% | 12.7% | 20.8% | 8.78% (active) | 15.2% | 35.5% | 22.2% | 20.9% | 9.68% (active) | -1.76% (active) | 22.7% | 14.2% | -14.6% (active) |
| COc1ccc2[nH]c(O)c(N=Nc3nc(-c4ccc(Br)cc4)cs3)c2c1 | 19.3% | 16.3% | -23.7% (active) | 31.4% | -69.6% (active) | -35.3% (active) | 30.6% | -71.3% (active) | 29.3% | -24.6% (active) | -27.2% (active) | 35% | 50.3% | 4.99% (active) | -16.4% (active) | -63.1% (active) | 51.4% | 55.6% | -7.45% (active) |
| CC1CCc2c(sc3nc(SCC(=O)c4cccc([N+](=O)[O-])c4)n(-c4ccccc4)c(=O)c23)C1 (centres undefined) | 49% | 84.1% | 38.6% | 94.2% | 98% | 98.8% | 74.8% | 111% | 94.7% | 65% | 86.8% | 94.5% | 90.8% | 71.1% | 86.5% | 25% | 105% | 93.5% | 83% |
| NS(=O)(=O)c1ccc(Nc2nc(SCC(=O)c3ccc(F)cc3)nc3ccccc23)cc1 | 19.6% | 30.6% | 52.9% | 78.1% | 37.3% | 67.3% | 46.4% | 47.1% | 53.1% | 28.7% | 19.5% | 44.2% | 0.411% (active) | 50.5% | 19.1% | 39% | 47.5% | 19.4% | 11.4% |
| Cc1ccc(C(=O)Nc2cccc(C(=O)NC(=S)Nc3ccc(S(N)(=O)=O)cc3)c2)cc1 | 79.7% | 82.2% | 51.1% | 91.5% | 31.6% | 77% | 96.2% | 78.8% | 63.8% | 84.8% | 47.6% | 51.4% | 72.5% | 116% | 57.2% | 71.6% | 95.8% | 76.9% | 58.7% |
| COc1ccc(-c2nnc3c(/C=C/c4ccc(Br)cc4)nc4ccccc4n23)cc1 | -19.4% (active) | 21.2% | 46.1% | 79.7% | 52.9% | 112% | 47.8% | 15.1% | 81.6% | 67.5% | 64.2% | 9.42% (active) | 28.9% | -10% (active) | 0% (active) | -53.8% (active) | 87.7% | 85.2% | 32.7% |
| COc1cc(CNC(=O)C[C@H](C)CCC=C(C)C)ccc1OCc1cn(-c2ccc(Br)cc2)nn1 | 63.8% | 69.3% | 47.5% | 105% | 49.5% | 64% | 89.9% | 105% | 73.8% | 52.1% | 49.3% | 93.6% | 98.3% | 91.7% | 60.2% | 41.9% | 95.8% | 94.6% | 46.7% |
| COc1cc2cc(C(=O)N3C[C@@H](CCl)c4c3cc(OC(=O)N(CCC(=O)N3CCN(C)CC3)C3CCCCC3)c3ccccc43)[nH]c2c(OC)c1OC | -38.8% (active) | -30.3% (active) | -48.3% (active) | -59.1% (active) | -83.5% (active) | -57.7% (active) | -59.2% (active) | -65.3% (active) | -34% (active) | -62.1% (active) | -43.1% (active) | -94.4% (active) | -90.8% (active) | -55% (active) | -59.6% (active) | -88.1% (active) | -91% (active) | -39.1% (active) | -91.8% (active) |
| Cc1cc(C(NC(=O)C2CC3(CC(Nc4cccc5c4C(=O)N(C4CCC(=O)NC4=O)C5=O)C3)C2)c2ccc3c(c2)OC(F)(F)O3)c(O)c2ncccc12 (centres undefined) | 10.6% | 15% | 4.53% (active) | 35.1% | 35% | -4.52% (active) | 6% (active) | 16.1% | 29.3% | 12.2% | 11.5% | 9.92% (active) | 28.5% | 25.6% | 8.12% (active) | 15.6% | 36.6% | 17.5% | -30.6% (active) |
| CC1=C(C(=O)Nc2ccccc2)C(c2ccc3ccccc3c2)n2c(nc3ccccc32)N1 (centres undefined) | 38.4% | 40.8% | 6.23% (active) | 97.9% | -35.4% (active) | 107% | 67.4% | -21.9% (active) | 40.3% | 41.4% | 91.8% | 92.9% | 53.9% | 9.24% (active) | 9.9% (active) | -36.4% (active) | 52.3% | 69.4% | 17.9% |
| COc1ccc2c(c1)C(=O)N(C)C2C1c2c(cc3c(c2OC)OCO3)CCN1C (centres undefined) | 18.8% | 73.8% | 78.1% | 67.2% | 69.4% | 64% | 43.2% | 9.03% (active) | 48.4% | 27.9% | 56.3% | 68.5% | -21.1% (active) | 23.9% | 14.7% | 27.5% | 63.2% | 15.9% | 8.46% (active) |
